Data reported in PubChem BioAssay (NCI).
Several values for one entry are separate records, joined by “and”; a condition that tells them apart may be missing. Equal entries are not always repeated. This is part of a sample that, as a whole, favours compounds with a hit. Of some 83,000 tested, about 20% had one in any assay.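 96-well plates, one dose, 48 hours. Percent growth reported; active if below 10.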 Values without a mark were called inactive. Activity calls are given as the source filed them.

Each compound was assayed on OVCAR-8 ovarian (assay: NCI-60 one-dose screen, 48 h (100 = growth as untreated, 0 = no growth, -100 = all killed)). Conditions: 10 µM unless noted.
`C/C(=N/O)c1ccc(NC(=O)CSc2nnc(-c3ccc(-c4nc5ccc(Cl)cc5[nH]4)cc3)o2)cc1` was tested, and the growth was -31.7% (active).
In the case of `CC[C@@]12CC(C(=O)OC)=C3Nc4cc5c(cc4[C@@]34CCN(C[C@H]3O[C@H]31)[C@@H]24)[C@@H]1[C@H](O5)[C@@H](O)[C@@]2(CC)CC(C(=O)OC)=C3Nc4cc(O)ccc4[C@@]34CCN1[C@@H]24`, the growth is reported as 2.33% (active).
For `N#Cc1c(-c2ccc(F)cc2)nc(SCc2ccccc2)nc1N1CCNCC1`, the growth was -77.5% (active).

These compounds were tested on OVCAR-5 ovarian in the same assay as above. Conditions: 10 µM unless noted.
`Cc1ccc(Cl)cc1NC(=O)N/C(N)=N/c1nc2ccccc2s1` was tested, and the growth was -28.7% (active).
For `Nc1cc(-c2c[nH]c3ccc(Cl)cc23)nc2cc(-c3c[nH]c4ccccc34)nn12`, the growth was -50.4% (active).
Compound `COc1cc(CNC(=O)C[C@H](C)CCC=C(C)C)ccc1OCc1cn(-c2ccc(Cl)c(Cl)c2)nn1` has a growth of 86.4%.
In the case of `C[C@@H](Nc1c(C#N)cnc2ccc(-c3cnc4[nH]ncc4c3)cc12)c1ccccc1`, the growth is reported as 15.2%.
`COc1ccc(C2=NN(C(=O)[C@H]3[C@@H](c4ccco4)c4sc(=O)[nH]c4S[C@@H]3C)C(c3ccc4ccccc4c3)C2)cc1` (stereo partly drawn) gave a growth of 42.9%.
In the case of `Cc1cc(C)c2[nH]c(=O)c(C(c3nnnn3Cc3ccc4c(c3)OCO4)N3CCN(C)CC3)cc2c1` (stereo not drawn), the growth is reported as 108%.
`COc1ccc(NC(=O)N/N=C/c2c[nH]c3ccccc23)cc1` gave a growth of 37.4%.
`COc1ccc2[nH]c(O)c(N=NC(=O)c3ccc4nc(-c5ccc(Cl)cc5)[nH]c4c3)c2c1` gave a growth of 72.1%.
`Cc1ccc(O)cc1Nc1nc(SCCN2CCOCC2)nc2c1cnn2CC(Cl)c1ccc(Br)cc1` (stereo not drawn) showed a growth of 18.8%.
With `CCOc1ccccc1[C@H]1C(C(=O)c2ccc(Cl)cc2)C2(N[C@@H]1c1ccccc1)C(=O)Nc1ccc(Br)cc12` (stereo partly drawn) the growth was -20.8% (active).
For `CC1(C)CC(=O)C2=C(C1)OC(N)=C(c1nc3ccccc3[nH]1)C2c1ccc(Cl)cc1` (stereo not drawn), the growth was 101% and 118%.
In the case of `COc1ccc(-c2cc(C(=O)N=Nc3c(O)[nH]c4ccc(Cl)cc34)c3ccccc3n2)cc1OC`, the growth is reported as 104%.
`COc1ccc2c(c1)c(-c1cc(N)n3nc(-c4c[nH]c5ccccc45)cc3n1)cn2C` was tested, and the growth was -69.7% (active).
`Cc1ccc2c(c1)nc(-c1ccccc1)n2CC(=O)N=Nc1c(O)[nH]c2ccc(Cl)cc12` was tested, and the growth was -52.5% (active).
Work on `CS(=O)(=O)Nc1cccc(-n2c(COc3ccc(OC(F)(F)F)cc3)nc3ccccc32)c1` yielded a growth of 124%.
`Oc1ccc(Cl)c(Nc2nc(SCCN3CCOCC3)nc3c2cnn3CC(Cl)c2ccc(Br)cc2)c1` (stereo not drawn) was tested, and the growth was 50.4%.
For `COc1ccccc1NC(=O)N/N=C/c1c[nH]c2ccccc12`, the growth was 34.4%.
With `Nc1cccc(-n2c(COc3ccc(I)cc3)nc3ccccc32)c1` the growth was 88.6% and 105%.
`O=C1CCC(N2C(=O)c3cccc(NCCCCCC(=O)N4CCN(c5ccc6nc7c(nc6c5C(F)(F)F)C(=O)c5ncccc5C7=O)CC4)c3C2=O)C(=O)N1` (stereo not drawn) was tested, and the growth was -90.5% (active).
Work on `OCCn1cc(-c2nc3ccc4[nH]ncc4c3c3c2CCCC3)cn1` yielded a growth of 97.8%.
`Cc1ccc(N=Nc2c(N)nn3c(-c4cc5cc(Br)ccc5oc4=O)ccnc23)cc1` was tested, and the growth was 54.8%.
`COc1ccc(C(=O)C[n+]2cccc3c4ccccc4ccc32)cc1` showed a growth of 58.3%.
With `CCCCCCCCCc1ccc(C(=O)Nc2cc(C)ccc2C(=O)OC)cc1` the growth was 111%.
Compound `Cc1nc(Nc2ccccn2)sc1C1=NNC(c2ccccc2F)C1` (stereo not drawn) has a growth of 82.8%.
`NS(=O)(=O)c1ccc(Nc2nc(N/N=C/c3cc(Br)c(O)c(Br)c3)nc(Nc3ccccc3)n2)cc1` gave a growth of 106%.
With `C=CC(=O)Nc1ccc(C(=O)/C=C/c2ccc(N(C)C)cc2)c(O)c1` the growth was 7.71% (active).
For `CCCCCCCCc1ccc(C(=O)Nc2cccc(O)c2)cc1`, the growth was 100%.
`Clc1ccc(-c2nc3c4c(-c5ccccc5)c(-c5ccccc5)n(Cc5ccccc5)c4ncn3n2)cc1` was tested, and the growth was 16.6%.
With `Nc1nn2c(-c3cc4cc(Br)ccc4oc3=O)ccnc2c1N=Nc1ccc(S(N)(=O)=O)cc1` the growth was 112%.
`Cc1ccc(C(=O)Nc2cc(-n3ccnc3)cc(C(F)(F)F)c2)cc1-n1cc(-c2cnc3cccnn23)nn1` gave a growth of 66.6%.
